Shown are actives, neighbours in structure and some others; about 0.82% of the full set was active somewhere.
VHR inh abs – DUSP3 (human) phosphatase inhibition | P51452 | recombinant VHR phosphatase, pNPP absorbance | inhibition, % at 13.3 µM | 0.52% of 290,000 active | AID 1654; in the data active = inhibition above about 50%
TcdB inh – TcdB glycohydrolase inhibition | P18177 | TcdB glycohydrolase enzymatic assay, plate reader | inhibition, % at 9.99 µM | 0.24% of 350,000 active; in the data active = inhibition above about 10%
PrPC surface inh – inhibitors of human cell surface prion protein PrPC | AID 720596 | 0.43% of 370,000 active | P04156 | TR-FRET read-out | inhibition, % at 13.8 µM; in the data active = inhibition above about 24%
PrPC TRFRET cf – cell surface PrPC inhibition, TR-FRET confirmation; cell surface PrPC level; inhibition, % at 13.8 µM; shares compounds with PrPC surface inh; 65% of 1,500 active; in the data active = inhibition above about 25%
LD9 tox – counter-screen for PrPc inhibitors: cytotoxicity in LD9 cells; shares compounds with PrPC surface inh; luminescence viability; inhibition, % at 13.8 µM; 29% of 1,500 active; AID 743201; in the data active = inhibition above about 9.5%
Hits are given with their value; - = inactive; . = not tested or not shown.

SMILES	VHR inh abs	TcdB inh	PrPC surface inh	PrPC TRFRET cf	LD9 tox
CCOC(=O)c1sc2ncnc(NCc3ccco3)c2c1C	-	.	24.5	-	14.8
COc1ccc(C(=O)NCCSc2ccc(C)cc2)cc1	-	.	57.0	-	-
O=C(CSC1=NCCS1)Nc1ccnc2ccccc12	-	.	56	51	-
O=[N+]([O-])c1cccnc1S(=O)(=O)c1ccccc1	-	-	38	-	98
C[C@H](CO)N1C[C@H](C)[C@@H](CN(C)Cc2ccncc2)Oc2ccc(NS(=O)(=O)c3cn(C)cn3)cc2C1=O	.	-	.	.	.
CO[C@@H]1CN(C)C(=O)c2ccc(NC(=O)NC(C)C)cc2OC[C@H](C)N(Cc2ccccc2)C[C@@H]1C	.	-	.	.	.
Cc1cc(SCC(=O)OC/C(O)=C(\C#N)c2nc3ccccc3[nH]2)c(C)cc1Br	-	-	-	.	.
C[C@@H]1CN([C@@H](C)CO)C(=O)Cc2cc(NS(=O)(=O)c3cn(C)cn3)ccc2O[C@@H]1CN(C)S(=O)(=O)c1ccccc1	.	-	.	.	.
N#C/C(=C(/O)COC(=O)CSc1ccc(Cl)cc1)c1nc2ccccc2[nH]1	-	-	27	36	63
CCC(=O)N1CC2(C1)[C@H](c1ccc(-c3ccccc3C)cc1)[C@@H](CO)N2C(C)=O	.	-	.	.	.
CC(C)(C)NC(=O)CN(Cc1cccs1)C(=O)C1COc2ccccc2O1 (configuration not stated)	-	.	-	.	.
Cc1ccc(-n2c(-c3ccc(Br)cc3)c[n+]3c2CCc2ccc4cccnc4c2-3)cc1	-	.	25	31	46
COc1cc2nc(C3CCC3)n(NC(=O)c3ccco3)c(=O)c2cc1OC	-	-	41.4	36.9	-
C[C@@H](NC(=O)C[C@H]1CC[C@H](NC(=O)CN2CCOCC2)[C@@H](CO)O1)c1ccccc1	.	-	.	.	.
C[C@@H]1CN([C@@H](C)CO)C(=O)Cc2cc(NC(=O)CCC(F)(F)F)ccc2O[C@H]1CN(C)C(=O)Nc1ccc2c(c1)OCO2	.	-	.	.	.
Clc1ccc(N/N=C/c2cccnc2)cc1	-	.	25.0	-	-
COCCNC(=O)C[C@H]1CC[C@H]2[C@@H](COc3ccc(NC(=O)c4cnccn4)cc3C(=O)N2C)O1	.	-	.	.	.
CCCOc1ccc2c(C)c(CC(=O)OC)c(=O)oc2c1	-	.	-	.	.
Cc1ccc(S(=O)(=O)Nc2ccc3c(c2)C(=O)N([C@@H](C)CO)C[C@H](C)[C@@H](CN(C)C(=O)c2ccccc2)OCCCC[C@@H](C)O3)cc1	.	-	.	.	.
Cc1noc(C)c1S(=O)(=O)N(C)C[C@@H]1OCCCC[C@H](C)Oc2ccc(NS(C)(=O)=O)cc2C(=O)N([C@@H](C)CO)C[C@H]1C	.	-	.	.	.
CN(C)S(=O)(=O)c1cccc(NC(=O)CSc2nc3ccccc3[nH]2)c1	-	-	-	.	.
COc1cccc(S(=O)(=O)Nc2ccc3c(c2)OC[C@H](C)NC[C@H](C)[C@@H](OC)CN(C)C3=O)c1	.	-	.	.	.
Cn1c(N)c(C(=O)CSc2nnc(N)s2)c(=O)n(C)c1=O	.	-	-	.	.
COc1ccc(S(=O)(=O)Nc2ccc3c(c2)C(=O)N([C@@H](C)CO)C[C@@H](C)[C@H](CN(C)S(C)(=O)=O)O3)cc1	.	-	.	.	.
CCOC(=O)Cc1csc(NC(=O)c2cc3c(s2)CCCC3)n1	-	.	29.9	24.6	-
SMILES	VHR inh abs	TcdB inh	PrPC surface inh	PrPC TRFRET cf	LD9 tox
CC(=O)O[C@H]1C(=O)[C@@]2(C)[C@H]([C@H](OC(=O)c3ccccc3)[C@]3(O)C[C@H](OC(=O)[C@H](O)[C@@H](NC(=O)c4ccccc4)c4ccccc4)C(C)=C1C3(C)C)[C@]1(OC(C)=O)CO[C@@H]1C[C@@H]2O	.	-	35	-	-
CC(=O)Nc1ccc(NC(=O)CCc2nc3ccccc3c(=O)[nH]2)cc1	-	-	-	.	.
COc1ccc(NC(=O)N(C)C[C@@H]2Oc3ccc(NC(=O)CCCCCC(=O)Nc4ccccc4N)cc3C(=O)N([C@H](C)CO)C[C@@H]2C)cc1	.	-	.	.	.
C[C@H](CO)N1C[C@H](C)[C@H](CN(C)C(=O)C2CCCCC2)OCCCC[C@H](C)Oc2ccc(NS(C)(=O)=O)cc2C1=O	.	-	.	.	.
CC=Cc1ccc2n(c1=O)C[C@@H]1[C@@H](CO)[C@H](C(=O)NCc3ccccc3)N(CCC(F)(F)F)[C@H]21 (mixture of isomers)	.	-	.	.	.
CCCCCC[N+](C)(C)CCSSCC[N+](C)(C)CCCCCC	-	-	-	.	.
COc1ccc2c3c(n(C)c2c1)[C@H](CO)N(Cc1ccncc1)CC31CN(C(=O)Nc2cccc(F)c2)C1	.	-	.	.	.
COc1ccc(N(C(C)C(=O)N/N=C/c2ccc(OC)c(OC)c2)S(C)(=O)=O)cc1 (configuration not stated)	-	-	-	.	.
CC(=O)c1cn(Cc2ccc(C#N)cc2)c2ccccc12	-	-	-	.	.
CC(=O)O[C@H]1C(=O)[C@@]2(C)[C@H]([C@H](OC(=O)c3ccccc3)[C@]3(O)C[C@H](OC(=O)[C@H](O)C(NC(=O)c4ccccc4)c4ccccc4)C(C)=C1C3(C)C)[C@]1(OC(C)=O)CO[C@@H]1C[C@@H]2O (some centres not stated)	-	-	31	27	-
CC1CCC(NC(=O)c2cc3c(s2)CCCC3)CC1 (configuration not stated)	.	-	49.9	63.5	-
COc1ccc(-n2cc(CNCC3CC(=O)N(C4CC4)C3)c(-c3ccccc3Cl)n2)cc1 (configuration not stated)	-	-	-	.	.
Cc1[nH]n(-c2ccccc2)c(=O)c1/C=N/NC(=O)c1cccc([N+](=O)[O-])c1	-	.	-	.	.
O=C1NC(=O)N(Cc2cccs2)C(=O)/C1=C/c1ccc(N2CCOCC2)cc1	-	-	-	.	.
COc1ccc(CC(=O)Nc2ccc(N3CCN(c4ccc(OC)cc4)CC3)c(C#N)c2)cc1	-	.	25	40	13
CCC(C)(C)n1nnnc1CN1CCC(c2nc3ccc(C)cc3[nH]2)CC1	-	.	32.5	32.1	-
CCc1cccc(NC(=O)c2cc(S(=O)(=O)N(C)C)ccc2N2CCCC2)c1	-	-	30	36	-
O=C(Nc1cccc(Cl)c1)N[C@H]1CC[C@@H](CCNC(=O)C2CCCC2)O[C@@H]1CO	.	-	.	.	.
COc1ccc(N2CCN(CCCNC(=O)C3CCC(CNc4nc(=S)[nH]c5ccccc45)CC3)CC2)cc1 (configuration not stated)	-	-	32.8	27.7	13.9
C[C@@H]1CN([C@H](C)CO)C(=O)Cc2cc(NC(=O)NC3CCCCC3)ccc2O[C@H]1CN(C)CC1CC1	.	-	.	.	.

Source: PubChem BioAssay (several laboratories)
